This is an account of results in PubChem BioAssay (Tox21).

Values without a mark were called inactive. Records with an inconclusive call do not appear. Calls of active or inactive are those of the source. The call rests on the fitted dose curve; in most records, active means well fitted curve in the direction sought with a large enough effect in the repeat runs; inconclusive means weak or mixed curves; inactive means no such curve, though single readings can be large; an effect the other way counts as inactive or inconclusive.

Assay [1] in a line: qHTS RealTime-Glo MT Cell Viability Assay in HEK293 cells - 0 hour (AID 1224880). Further: top concentration of the series differs between compounds; nearly all actives have a fitted effect of over 45% in size. The method in brief: (§1)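 qHTS format; HEK293 cells with NanoLuc/prosubstrate reagent, 37 C/5% CO2 for 5 h pre-dosing; compounds 23 nL in DMSO; luminescence at each time point reflects viable cells.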
On the technique in general: qHTS replaces the single test concentration by a dilution series.

The nature of assay [2]: A CellTox Green Cytotoxicity Assay to monitor cytotoxicity in HEK293 cells - 32 hour (AID 1224881). Further: nearly all actives have a fitted effect of over 40% in size. Further: potency means the concentration at half of the fitted maximal effect. Put shortly: (§2)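 Each value comes from one timepoint of a single continuous run in which HEK293 cells with CellTox Green were exposed to compound for up to 40 h at 37 C, dye fluorescence rising with cell death.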
A short description of assay [3]: A CellTox Green Cytotoxicity Assay to monitor cytotoxicity in HepG2 cells - 0 hour (AID 1224882). Further: nearly all actives have a fitted effect of over 35% in size. Put shortly: (§3)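 Continuous culture of HepG2 cells with a membrane-impermeant DNA dye; rising fluorescence marks dead cells. Compound exposure lasted up to 40 h at 37 C, with reads every 8 h from 0 h.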
The nature of assay [4]: A CellTox Green Cytotoxicity Assay to monitor cytotoxicity in HepG2 cells - 32 hour (AID 1224883). Further: nearly all actives have a fitted effect of over 50% in size. Put shortly:
as §3

Assay [5] is described as follows: A CellTox Green Cytotoxicity Assay to monitor cytotoxicity in HEK293 cells - 8 hour (AID 1224884). Further: nearly all actives have a fitted effect of over 35% in size. The method in brief:
as §2

Assay [6] can be described thus: qHTS RealTime-Glo MT Cell Viability Assay in HEK293 cells - 24 hour (AID 1224886). Further: nearly all actives have a fitted effect of over 50% in size. Further: potency means the concentration at half of the fitted maximal effect. Put shortly: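 HEK293 cells were seeded at 600 cells/well together with NanoLuc luciferase and cell-permeant prosubstrate, preincubated 5 h at 37 C/5% CO2, then given compound in DMSO by pintool. Luminescence from viable-cell prosubstrate reduction was read repeatedly over 40 h.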
Assay [7] is described as follows: qHTS RealTime-Glo MT Cell Viability Assay in HEK293 cells - 8 hour (AID 1224887). Further: nearly all actives have a fitted effect of over 50% in size. Further: potency means the concentration at half of the fitted maximal effect. Put shortly: as §1
Assay [8] can be described thus: A CellTox Green Cytotoxicity Assay to monitor cytotoxicity in HEK293 cells - 16 hour (AID 1224888). Further: nearly all actives have a fitted effect of over 35% in size. The method in brief:
as §2

Assay [9] in a line: qHTS RealTime-Glo MT Cell Viability Assay in HepG2 cells - 0 hour (AID 1224889). Further: nearly all actives have a fitted effect of over 50% in size. Put shortly: (§4)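 HepG2 cells were seeded at 600 cells/well together with NanoLuc luciferase and a cell-permeant prosubstrate, preincubated 5 h at 37 C/5% CO2, then pin-dosed with compounds in DMSO. Nonlytic luminescence from viable cells was read at each time point.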
Assay [10] in a line: qHTS RealTime-Glo MT Cell Viability Assay in HepG2 cells - 16 hour (AID 1224885). Further: nearly all actives have a fitted effect of over 50% in size. The method in brief: as §4

Regarding `COC(=O)C1=C(C)NC(C)=C(C(=O)OC(C)(C)CN(C)CCC(c2ccccc2)c2ccccc2)C1c1cccc([N+](=O)[O-])c1` (stereo not drawn), the Potency entry in assay [1], in assay [2], in [3], in assay [4], in [5] and in assay [6] was “inactive” in each case. The Potency result in assay [7], in assay [8] and in assay [9] was “inactive” throughout.
With `COc1cc(S(=O)(=O)Nc2ccccc2)c(OC)cc1N`, the Potency entry in [1], in assay [2], in assay [3], in assay [4], in assay [5] and in assay [6] was “inactive” each time. Moreover, the Potency entry in [7], in assay [8] and in assay [9] was “inactive” in each case.
Take `CC(C)CC(O)CC(C)C`: the Potency result in assay [1], in assay [2], in assay [3], in assay [4], in assay [5] and in assay [6] was “inactive” throughout. The Potency entry in assay [7], in [8] and in [9] was “inactive” in each case.
For the compound `CCO[Si](C)(CCCOCC1CO1)OCC` (stereo not drawn), the Potency result in assay [1], in assay [2], in assay [3], in assay [4], in assay [5] and in assay [6] was “inactive” in each case. The Potency result in [7], in [8] and in [9] was “inactive” in each case.
Take `CNCc1ccc(NC(=O)c2c[nH]c3c2C(=O)CCC3)cc1`: the Potency entry in assay [1], in [2], in assay [3], in assay [4], in assay [5] and in assay [10] was “inactive” in each case. The Potency result in assay [8] and in [9] was “inactive” each time.
As for `COc1cc(NC(C)CCCN)c2ncccc2c1` (stereo not drawn), the Potency entry in assay [1], in assay [2], in assay [3], in [4], in assay [5] and in assay [10] was “inactive” each time. Also, the Potency entry in assay [6], in [8] and in assay [9] was “inactive” each time.
Turning to `CC(C)c1ccc(C(=O)N=C(N)N)cc1S(C)(=O)=O`, the Potency entry in assay [1], in assay [2], in [3], in assay [4], in assay [10] and in [6] was “inactive” in each case. Moreover, the Potency result in assay [7], in assay [8] and in assay [9] was “inactive” each time.
On to `CNS(=O)(=O)c1cc(C(=O)N2CCC(CCN3C4CCC3CC(n3c(C)nc5ccccc53)C4)(c3cccc(F)c3)CC2)c(Cl)cc1F` (stereo not drawn), for which the Potency entry in [1], in [2], in assay [3], in assay [4], in assay [5] and in assay [8] was “inactive” throughout. The Potency was 4.36 µM (active) in assay [6] and 3.89 µM (active) in assay [7].
Regarding `NC(=O)c1ccccc1[N+](=O)[O-]`, the Potency result in assay [1], in assay [3], in assay [4], in [5], in assay [10] and in assay [6] was “inactive” each time. Further, in [9], the Potency result was “inactive”. The Potency in [2] was 1.78 µM (active).
In the case of `COc1ccc(N)c([N+](=O)[O-])c1`, the Potency result in assay [1], in [2], in assay [3], in assay [4], in assay [5] and in [6] was “inactive” in each case. Further, the Potency entry in [7], in assay [8] and in [9] was “inactive” each time.
With `c1ccc(CNc2ncnc3c2ncn3C2CCCCO2)cc1` (stereo not drawn), the Potency entry in assay [1], in [2], in [3], in assay [4], in assay [5] and in assay [10] was “inactive” each time. Further, the Potency entry in assay [8] and in assay [9] was “inactive” each time.
For the compound `Cc1cn([C@H]2C[C@H](F)[C@@H](CO)O2)c(=O)[nH]c1=O`, the Potency result in assay [1], in [2], in [3], in assay [4], in assay [5] and in assay [6] was “inactive” throughout. Moreover, the Potency result in [7], in [8] and in assay [9] was “inactive” throughout.
As for `COC(C)(C)OC`, the Potency result in [1], in [2], in assay [3], in [4], in assay [5] and in assay [6] was “inactive” in each case. Besides, the Potency result in [8] was “inactive”.
`C1CCCCC1`: the Potency result in assay [1], in assay [2], in [3], in [4], in assay [5] and in [6] was “inactive” in each case. Moreover, the Potency entry in assay [7], in assay [8] and in assay [9] was “inactive” each time.
In the case of `Nc1ccc(N=Nc2ccc(N)cc2)cc1`, the Potency entry in assay [1], in [2], in assay [3], in [4], in assay [5] and in assay [6] was “inactive” throughout. Also, the Potency result in assay [7] and in assay [8] was “inactive” each time.
With `O=S(=O)(Cl)c1c(Cl)cccc1Cl`, the Potency result in assay [1], in assay [2], in [3], in assay [4], in assay [10] and in assay [6] was “inactive” in each case. For the same compound, the Potency entry in [7], in assay [8] and in [9] was “inactive” in each case.
`Nc1c(Cl)cc(Cl)cc1[N+](=O)[O-]`: the Potency result in [1], in assay [2], in assay [3], in assay [5], in [10] and in [6] was “inactive” throughout. Moreover, the Potency result in assay [8] and in assay [9] was “inactive” in each case.
For `CCC(C)(C)C(=O)O`, the Potency entry in assay [1], in [2], in assay [4], in [5], in assay [10] and in assay [6] was “inactive” each time. Further, the Potency result in assay [7], in [8] and in assay [9] was “inactive” each time.
As for `FC(F)(F)C(F)(F)C(F)(F)C(F)(F)CCI`, the Potency entry in [1], in [2], in assay [3], in assay [4], in assay [10] and in [6] was “inactive” each time. The Potency entry in assay [7], in assay [8] and in assay [9] was “inactive” throughout.
